Hits are enriched below; roughly 21% of the tested compounds scored in any of these assays.
Shiga inhibitor: inhibitors of Shiga toxin in Vero cells | inhibition, % at 38.7 µM | actives 9.2% (n = 290,000) | Vero cells, Shiga toxin protein synthesis inhibition reporter | AID 2315; in the data active = inhibition mostly above about 28%, no sharp cut-off; inactive = mostly below about 43%; also: 0% is about no effect
NS1 function inh: blocks influenza NS1 protein function; Potency, µM (titrated, usually from 46.1 µM), for the others: top-dose activity, positive = more growth; actives 0.4% (n = 270,000); calls by dose curve; also: potency is read from the fitted curve at half-maximal effect; actives are rising curves; nearly all actives have a fitted effect of over 50% in size
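S. cerevisiae expressing influenza A NS1, grown in glucose, washed, then diluted 1:100 into pH 6.0 -URA galactose medium with 23 nl compound. Growth recovery read as OD600; NS1-free strain serves as control.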
Pf growth 96h: inhibits malaria parasite growth, 96 h. P. falciparum luciferase reporter growth, 96 h. Potency, µM (series often up to 28.7 µM), for the others: at the top dose activity change, negative = inhibition, hits mostly inhibitors. actives 6.9% (n = 320,000); also: potency is read from the fitted curve at half-maximal effect; % is scaled to controls: 0 for no effect and ±100 for the full control effect
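Plates of compound plus infected erythrocytes (2% hematocrit, 0.05% parasitemia final) incubate 96 hours, 37 C, 5% CO2. Detection reagent added; reduced luminescence from the parasites' luciferase reporter flags inhibition.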
Pf growth 48h: P. falciparum growth inhibition at 48 hours (one generation); P. falciparum luciferase growth in erythrocytes, 48 h; Potency, µM (doses to about 28.7 µM), without a hit: top-dose activity change, negative = inhibition, most hits filed as inhibitors; actives 5.9% (n = 310,000); AID 504832; also: potency is read from the fitted curve at half-maximal effect; % is scaled to controls: 0 for no effect and ±100 for the full control effect
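A one-generation exposure of luciferase-tagged malaria parasites in RPMI 1640/Albumax erythrocyte culture, 37 C and 5% CO2. Inhibition is inferred from decreased luminescence after adding detection reagent.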
CHX counter: affects cycloheximide protein synthesis inhibition readout, counter-screen. cell reporter, cycloheximide protein synthesis inhibition counterscreen. max response, %. actives 12% (n = 300,000). AID 2314; in the data active = max response mostly above about 13%, no sharp cut-off; inactive = mostly below about 14%; also: read at 38.3 µM for the half of the compounds with a filed dose; 0% is about no effect
SARS PLP yeast: inhibitors of SARS-CoV papain-like protease in yeast; S. cerevisiae expressing SARS-CoV PLpro, growth rescue; Potency, µM (titrated, usually from 32.9 µM), inactives show at the highest dose activity, positive = growth rescue, hits mostly activators; actives 0.19% (n = 330,000); calls by dose curve; also: potency is read from the fitted curve at half-maximal effect; 0% is about no effect; nearly all actives have a fitted effect of over 55% in size
* = called active by the depositor; i = inactive; ? = inconclusive; . = no result shown. Unless noted, calls follow the shape of the dose curve; as a rule, active = well fitted inhibition curve with a large enough effect; inconclusive = small, poorly fitted or top-dose-only effect, or another doubt; inactive = no such curve, though single readings can be large or run the other way.

SMILES | Shiga inhibitor | NS1 function inh | Pf growth 96h | Pf growth 48h | CHX counter | SARS PLP yeast
O=c1oc2ccccc2cc1-c1nc(-c2ccccc2)no1 | 106.7* | -11.8% | 70.8% | 35.5% | 35.7* | 2.8%
O=C(O)CSc1nnc(CSc2nc3ccccc3s2)n1-c1ccccc1 | -12.4 | 3.7% | -1.2% | 7.1% | 0.6 | 5.1%
CC(C)(C)OC(=O)NCc1ccc(NC(=O)c2nc[nH]c2C(=O)N[C@@H](Cc2ccccc2)C(=O)OCc2ccccc2)cc1 | -5.5 | ? | 4.15µM* | 8.28µM* | 2.6 | 0.7%
O=C1C=C(c2ccc(Oc3ccccc3)cc2)C[C@@H](c2ccc(F)cc2)C1 | . | . | -15.6% | ? | . | 5.2%
CC1=NN(c2ccccc2C(=O)O)C(=O)C1N=Nc1ccccc1 (centres undefined) | 13.7 | ? | 0.0% | ? | 1.6 | 2.3%
COc1ccc(OCCN2C(=O)c3ccccc3C2=O)c([N+](=O)[O-])c1 | 61.8* | -3.8% | 47.9% | 22.8% | 95.6* | -0.2%
O=[N+]([O-])c1ccc(N/N=C/c2cccc(O)c2O)cc1 | . | -54.7% | ? | 50.7% | 27.3* | -11.3%
COCCn1c(SCC(=O)NC2CCCC(C)C2C)nc2ccccc2c1=O (centres undefined) | . | . | -21.0% | 1.7% | . | 0.4%
COc1ccc(CCn2c(-c3cc([N+](=O)[O-])cc([N+](=O)[O-])c3)nc3nc4ccccc4nc32)cc1OC | -2.9 | -6.2% | 11.8% | 12.8% | -2.0 | 6.1%
Cn1c(=O)c2c(O)c([N+](=O)[O-])c(=O)n(C)c2n(C)c1=O | -18.1 | -3.4% | 34.6% | 7.1% | -3.2 | -4.1%
CCc1cc2c(SCC(=O)c3ccccc3)ncnc2s1 | 73.4* | 2.8% | ? | 92.2% | 45.5* | 20.4%
COc1cccc(CNC(=O)c2cc(S(=O)(=O)N3CCCC3)cn2C)c1 | -5.9 | 3.2% | 11.7µM* | 13.1µM* | -1.5 | 0.2%
COC(=O)C1=C(c2ccc(-c3ccccc3)c(F)c2)C[C@@H]2CC[C@H]1N2C(=O)NC(C)C | . | . | ? | ? | . | 2.7%
c1csc(-c2cnc3ccccc3n2)c1 | 75.0* | -17.3% | 0.6% | . | 29.5* | 0.7%
Cc1cc(C)c(NC(=O)Nc2ccc3c(c2)OCO3)c(C)c1 | 82.4* | 11.7% | 69.4% | 2.1% | 37.2* | 8.9%
O=C(N/N=C/C(Cl)=C\c1ccccc1)c1cccs1 | 81.3* | -39.9% | 3.7µM* | ? | 51.2* | -2.1%
COc1cccc(CC(=O)Nc2nc(-c3ccc(F)c(F)c3)cs2)c1 | -2.1 | -8.1% | 0.9% | 5.9% | -2.3 | -6.4%
CCOc1ccc(CNCCc2ccc(S(N)(=O)=O)cc2)cc1 | -6.1 | 0.6% | 91.6% | -12.9% | -1.1 | -0.4%
Cc1ccc(OCCC(=O)N2CCN(c3ccc(O)cc3)CC2)cc1 | 28.1 | -0.6% | -13.1% | 11.4% | 9.6 | -1.5%
COC(=O)N/N=C/c1cn(CCOc2cccc(OC)c2)c2ccccc12 | 37.9 | 5.1% | ? | -1.1% | 8.4 | -3.8%
O=C(O)c1ccc(S(=O)(=O)NC2CCCCCC2)cc1 | -14.9 | -5.4% | 11.7µM* | 12.0% | -1.0 | -1.5%
C=CCNC(=O)c1oc2ccc(S(=O)(=O)N(CC)CC)cc2c1C | -3.8 | -1.9% | 10.4µM* | ? | 6.4 | 2.5%
CCc1c(C)nc(SCC(N)=O)c(C#N)c1C | 10.4 | 6.0% | -29.8% | . | 12.1 | 7.0%
CCOc1ccccc1NC(=O)C1CCN(c2nc(-c3ccc(OC)cc3)no2)CC1 | -1.9 | 10.9% | -12.3% | 13.6% | -2.5 | -2.4%
CC(C)C[C@H](NC(=O)c1nc[nH]c1C(=O)NCc1ccc(CNC(=O)OC(C)(C)C)cc1)C(=O)OCc1ccccc1 | -4.9 | ? | ? | ? | -1.7 | 1.6%
SMILES | Shiga inhibitor | NS1 function inh | Pf growth 96h | Pf growth 48h | CHX counter | SARS PLP yeast
O=C(CCCCN1CCCCC1)c1ccc2c(c1)Cc1ccccc1-2 | -16.0 | . | 12.6% | 5.22µM* | -0.9 | -3.5%
CCCSc1ccc([C@@H]2[C@@H]3C(=O)N(C)C(=O)[C@@H]3[C@]3(C(=O)OC)CCCCN23)cc1OC | . | . | ? | 13.1µM* | . | -2.2%
CC(C)(C)c1cc(/C=C(\C#N)C(N)=S)cc(C(C)(C)C)c1O | . | -49.3% | . | . | . | .
CCOC(=O)c1ccc(N2C(=O)Cc3ccccc3C2=O)cc1 | -5.6 | 15.9% | -18.8% | ? | -4.6 | -0.4%
CC[n+]1ccc(/C=C2\Sc3ccccc3N2CCCS(=O)(=O)[O-])c2ccccc21 | 1.5 | 0.4% | 6.3% | 1.9% | -2.3 | 1.2%
CN/C(=C/[N+](=O)[O-])NCCSCc1ccc(CN(C)C)o1 | -6.8 | 0.3% | -8.2% | -12.6% | -2.9 | 3.8%
O=C(Nc1nccs1)c1ccc(Br)s1 | 60.4* | -40.3% | 115.6% | 86.3% | 54.3* | -7.8%
COc1cccc(-c2nc(-c3ccc(Br)o3)no2)c1 | 108.0* | -4.5% | i | -87.0% | 53.7* | 2.0%
COc1ccccc1CNC(=O)COC(=O)c1ccc(C)s1 | . | . | 16.0% | 23.2% | . | -1.4%
Cc1cc(NC(=O)c2ccc3c(c2)C(=O)N(CCC(C)C)C3=O)no1 | -5.3 | -8.2% | 9.2% | 11.2% | 1.5 | .
CC(C)(C)OC(=O)[C@H](Cc1ccccc1)NC(=O)c1nc[nH]c1C(=O)NCc1ccccc1 | -8.9 | 22.1% | 1.0% | -1.5% | -3.0 | -2.3%
Cc1ccc(NC(=O)CSc2nnc(-c3ccncc3)n2N)cc1C | 22.6 | -0.9% | -17.8% | 9.8% | 2.7 | -5.0%
CC(C)CCNC(=O)Cn1c(NCCC(C)C)nc2c1c(=O)n(C)c(=O)n2C | . | -12.6% | . | . | . | .
O=C(Cn1c(=O)oc2ccccc21)Nc1nc(-c2ccc(Br)cc2)cs1 | 10.3 | -7.7% | -21.4% | 11.8% | 7.8 | 16.6%
O=C(COC(=O)C1(c2ccc(Cl)cc2)CCCC1)NCc1ccco1 | 25.0 | -4.7% | -1.3% | -24.7% | -2.0 | -5.7%
O=C1CCC(=O)N1OCCCCOc1ccccc1 | 13.2 | -5.8% | 8.7% | -8.5% | 11.8* | 5.4%
CCOC(=O)c1ccc(OC(=O)CCCCCN=C(N)N)cc1 | . | . | 4.55µM* | ? | . | .
CCNc1nc(Cl)nc(NC2CCCCC2)n1 | . | -13.0% | 44.0% | 44.4% | 21.3* | 1.2%
COc1ccc(CN(C(=O)Cn2nnc(-c3ccc(C)o3)n2)C(C(=O)NCC2CCCO2)c2ccco2)cc1 (centres undefined) | 0.5 | -2.7% | 25.1% | -3.2% | 16.7* | -2.1%
CCc1noc(C)c1C(=O)Nc1nc(-c2ccc(OC)cc2OC)cs1 | . | . | 2.33µM* | 2.33µM* | . | 4.5%

Assay outcomes from PubChem.
